The record followed here is the supplement of paper PMC7156485.

Each structure is given as a SMILES string.
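Also: TDF is a line of transformed human dermal fibroblasts of mesenchymal origin.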

This experiment concerns TDF. Description: H1.0 immunofluorescence intensity relative to DMSO (% of DMSO); higher = stronger H1.0 induction, active = 120 or more. The note with it: concentration: 10 µM; 24 h. The essentials:
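Cells were seeded at 800 per well in 384-well plates with RPMI containing 10% FBS; both HCC1569 and TDF lines were used. Compounds were added at 10 µM for 24 h at 37 °C, in triplicate, before fixation in 3.7% formaldehyde and staining with a rabbit anti-H1.0 antibody, an AlexaFluor 647 secondary and DAPI. H1.0 nuclear intensity or cell number is reported as percent of the plate control using the median of replicates, and HCC1569 values were smoothed for positional effects.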
Take `CN1Cc2c(N)cccc2C(c2ccccc2)C1.O=C(O)C=CC(=O)O` (stereo not given) [Nomifensine maleate]: the H1.0 immunofluorescence intensity is 89 (inactive). Then `COc1cc2nc(N3CCN(C(=O)C4COc5ccccc5O4)CC3)nc(N)c2cc1OC.CS(=O)(=O)O` (stereo not given) [Doxazosin mesylate], with 95.5 (inactive); and `COc1ccc(CCN(C)CCCC(C#N)(c2cc(OC)c(OC)c(OC)c2)C(C)C)cc1OC.Cl` (racemic), with 89 (inactive); and `COc1ccc2[nH]cc(CCNC(C)=O)c2c1` [Melatonin], with 93.4 (inactive). `O=c1cc(N2CCNCC2)oc2c(-c3ccccc3)cccc12`: the H1.0 immunofluorescence intensity was 92.8 (inactive). Then `CN1CCN(C2Cc3ccccc3Sc3ccc(Cl)cc32)CC1.O=C(O)C=CC(=O)O` (stereo not given) [Clorotepine maleate], with 106 (inactive). Then `Cl.Clc1ccc(Cn2c(CN3CCCC3)nc3ccccc32)cc1` [Clemizole hydrochloride], with 93.5 (inactive); and `CCCCCCCC/C=C\CCCCCCCC(=O)NCC(=O)O` [[(9Z)-9-octadecenoylamino]acetic acid], with 96.9 (inactive).

Consider `O=C(O)c1cccnc1C(=O)O` [Quinolinic acid], for which the H1.0 immunofluorescence intensity was 90.7 (inactive).

`NC(CCCP(=O)(O)O)C(=O)O` (racemic): the H1.0 immunofluorescence intensity is 94 (inactive).

Take `N=C([NH3+])N1CCc2ccccc2C1.N=C([NH3+])N1CCc2ccccc2C1.O=S(=O)([O-])[O-]` [Debrisoquin sulfate]: the H1.0 immunofluorescence intensity is 101 (inactive).

On to `CCN(CC)CCCC(C)Nc1c2ccc(Cl)cc2nc2ccc(OC)cc12` (stereo not given) [Quinacrine], for which the H1.0 immunofluorescence intensity is 118 (inactive). The value for `CCc1c(CC(N)=O)c2cc(OCCCP(=O)(O)O)ccc2n1Cc1ccccc1` was 96 (inactive); that for `COc1cc(-c2oc3cc(O)cc(O)c3c(=O)c2O)ccc1O` [Isorhamnetine] was 97.1 (inactive); that for `CCC(C)N(C)C(=O)c1cc2ccccc2c(-c2ccccc2Cl)n1` (stereo not given) was 90.8 (inactive). Consider `Cc1ccccc1/N=N/c1ccc(NC(=O)c2ccnn2C)c(C)c1`, for which the H1.0 immunofluorescence intensity is 98.5 (inactive). Then `CC(N)(Cc1ccc(O)c(O)c1)C(=O)O` [L-alpha-Methyl DOPA], with 91.3 (inactive). The value for `Cc1ccccc1C=CC1=NCCN1.O=C(O)C(=O)O` [Metrazoline oxalate] was 102 (inactive). The value for `O=C(O)C=CC(=O)O.c1cnc(N2CCN(Cc3ccc4c(c3)OCO4)CC2)nc1` [Piribedil maleate] was 93.8 (inactive); that for `COc1ccc(Cl)cc1C(=O)NCCc1ccc(S(=O)(=O)NC(=O)NC2CCCCC2)cc1` [Glibenclamide] was 93.9 (inactive); that for `COCCc1ccc(OCC(O)CNC(C)C)cc1` (stereo not given) [Metoprolol] was 102 (inactive).

With `COc1c(O)c2c(=O)cc(OC)c3c4c(OC)cc(=O)c5c(O)c(OC)c6c(c(c1CC(C)(O)C6C(C)=O)c23)c54` (stereo not given) [Hypocrellin A], the H1.0 immunofluorescence intensity is 97.2 (inactive). Then `O=C(Nc1cccc(Nc2nccc(Nc3cccc(C(F)(F)F)c3)n2)c1)C1CC1` [Aurora Kinase Inhibitor III], with 129 (active); and `CCn1cc(C(=O)O)c(=O)c2cc(F)c(N3CCNC(C)C3)c(F)c21.Cl` (stereo not given) [Lomefloxacin hydrochloride], with 92.2 (inactive); and `COC1C=COC2(C)Oc3c(C)c(O)c4c(c3C2=O)C(=O)C(=CNN2CCN(C)CC2)C(=C4O)NC(=O)C(C)=CC=CC(C)C(O)C(C)C(O)C(C)C(OC(C)=O)C1C` (stereo not given) [Rifampicin], with 94.5 (inactive). As to `Cc1c(Cl)cccc1Nc1ccccc1C(=O)O` [Tolfenamic acid], the H1.0 immunofluorescence intensity is 104 (inactive).

For the compound `CC(C)=CCCC(C)=CCOc1ccc2ccc(=O)oc2c1` [Auraptene], the H1.0 immunofluorescence intensity was 103 (inactive). The value for `CCCc1cc(=O)oc2c(C(=O)N3CCCc4ccccc43)c(OC)cc(OC)c12` was 108 (inactive).

Turning to `C#CC1(O)CCC2C3CCC4=CC(=O)CCC4C3CCC21C` (stereo not given) [Norethindrone], the H1.0 immunofluorescence intensity was 99.5 (inactive). Turning to `CCC1(O)CC2CN(CCc3c([nH]c4ccccc34)C(C(=O)OC)(c3cc4c(cc3OC)N(C)C3C(O)(C(=O)OC)C(OC(C)=O)C5(CC)C=CCN6CCC43C65)C2)C1` (stereo not given) [Vinblastine], the H1.0 immunofluorescence intensity was 161 (active).

On to `Nc1ncnc2n[nH]c(Nc3ccc(F)cc3)c12` [MNK1 Inhibitor], for which the H1.0 immunofluorescence intensity is 88.8 (inactive).

Take `O=C(Nc1nc2ccccc2n1CCN1CCOCC1)c1cccc([N+](=O)[O-])c1` [IRAK-1/4 Inhibitor]: the H1.0 immunofluorescence intensity was 91.2 (inactive). The value for `CNCC(O)c1cccc(O)c1.Cl` (stereo not given) [Phenylephrine hydrochloride] was 97.5 (inactive). Then `COc1cc2c(cc1OC)C(c1ccccc1)CN(C)CC2.O=C(O)C=CC(=O)O` (stereo not given), with 94.3 (inactive). Then `CC(C(=O)O)c1cccc(Oc2ccccc2)c1` (stereo not given) [Fenoprofen], with 94.2 (inactive). With `COC(=O)C1C2CC3c4[nH]c5cc(OC)ccc5c4CCN3CC2CC(OC(=O)c2cc(OC)c(OC)c(OC)c2)C1OC` (stereo not given) [Reserpine], the H1.0 immunofluorescence intensity is 101 (inactive). For the compound `Nc1nc(=O)c2ncn(CCC(CO)CO)c2[nH]1` [Penciclovir], the H1.0 immunofluorescence intensity was 90.4 (inactive).

Turning to `CCOc1ccc2c(c1)C(C)=CC(C)(C)N2` [Ethoxyquin], the H1.0 immunofluorescence intensity is 96.1 (inactive). Then `Cl.Cl.c1cnc(N2CCN(Cc3ccc4c(c3)OCO4)CC2)nc1` [Piribedil.2HCl], with 92 (inactive); and `CN(C)CCOC(c1ccccc1)c1ccccc1.Cl` [Diphenhydramine hydrochloride], with 88.7 (inactive).
